PAFAH2 inh – PAFAH2 enzyme inhibitors, primary screen, biochemical, fluorescence polarization, human; Platelet-activating factor acetylhydrolase 2, cytoplasmic (Homo sapiens), Q99487; recombinant PAFAH2, FP-rhodamine activity probe; inhibition, % at 3.39 µM; actives 0.99% (n = 340,000); AID 492956, 2010;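 active = inhibition above the mean over all tested compounds plus 3 SD, cut at about 30% in these data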;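 note: inhibitors block probe labeling of enzyme so polarization drops; 0% = enzyme with DMSO and 100% = wells lacking PAFAH2 protein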
PAFAH1B3 inh – PAFAH1B3 enzyme inhibitors, primary screen, biochemical, fluorescence polarization, human; Platelet-activating factor acetylhydrolase IB subunit alpha1 (Homo sapiens), Q15102; recombinant PAFAH1B3, FP-rhodamine probe; inhibition, % at 3.39 µM; actives 0.28% (n = 340,000); AID 492972, 2010;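 active = inhibition above the screen-wide average of all tested compounds plus 3 SD, cut at about 25% in these data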;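 note: 0% = enzyme with DMSO only and 100% = wells lacking PAFAH1B3 protein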
Target sequence (Q15102 whole entry, looked up): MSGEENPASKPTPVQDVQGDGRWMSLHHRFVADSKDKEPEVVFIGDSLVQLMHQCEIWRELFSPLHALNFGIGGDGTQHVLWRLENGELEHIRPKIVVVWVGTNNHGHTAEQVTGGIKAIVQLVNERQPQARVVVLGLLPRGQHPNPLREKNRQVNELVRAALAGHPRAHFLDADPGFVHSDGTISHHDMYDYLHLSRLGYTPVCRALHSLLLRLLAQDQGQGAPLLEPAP
rCAG binder – binders of r(CAG) RNA repeats, primary screen, biochemical, fluorescence | r(CAG) RNA repeat, TO-PRO-1 dye displacement fluorescence | actives 1.3% (n = 370,000) | inhibition, % at 3 µM;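 active = inhibition above the plate cutoff, the mean of all test compounds on that plate plus 3 SD, cut at about 35% in these data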;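 note: 0% = DMSO alone and 100% = 100 µM mitoxantrone as full dye displacement; higher means more dye released from RNA so lower well fluorescence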
EBNA-1 inhibitor – EBNA-1 DNA-binding inhibitors, primary screen, biochemical, fluorescence polarization; AID 1950, 2009; inhibition, % at 14.8 µM; actives 0.34% (n = 300,000); in the data active = inhibition above about 28%
ZTA counter – ZTA (EBV) inhibition in EBNA-1 counter-screen; inhibition, % at 11 µM; actives 0.15% (n = 320,000); ZTA-DNA binding, fluorescence polarization; AID 2234; P03206; in the data active = inhibition above about 33%
Target sequence (P03206 whole entry, looked up): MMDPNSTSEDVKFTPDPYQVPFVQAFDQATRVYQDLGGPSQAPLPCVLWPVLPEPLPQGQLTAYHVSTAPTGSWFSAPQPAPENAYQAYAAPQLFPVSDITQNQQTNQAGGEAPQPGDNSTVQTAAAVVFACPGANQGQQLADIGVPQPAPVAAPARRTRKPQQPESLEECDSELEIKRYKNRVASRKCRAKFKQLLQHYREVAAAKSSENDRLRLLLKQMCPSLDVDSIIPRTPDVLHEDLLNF
PAFAH1B2 FP inh – PAFAH1B2 enzyme inhibitors, primary screen, biochemical, fluorescence polarization, human | inhibition, % at 3.39 µM | recombinant PAFAH1B2, FP-rhodamine activity probe | actives 1.2% (n = 340,000) | Platelet-activating factor acetylhydrolase IB subunit alpha2 (Homo sapiens), P68402;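 active = inhibition above the mean of all tested compounds plus 3 SD, cut at about 24% in these data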;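 note: 0% = enzyme with DMSO and 100% = wells lacking PAFAH1B2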
Target sequence (P68402 whole entry, looked up): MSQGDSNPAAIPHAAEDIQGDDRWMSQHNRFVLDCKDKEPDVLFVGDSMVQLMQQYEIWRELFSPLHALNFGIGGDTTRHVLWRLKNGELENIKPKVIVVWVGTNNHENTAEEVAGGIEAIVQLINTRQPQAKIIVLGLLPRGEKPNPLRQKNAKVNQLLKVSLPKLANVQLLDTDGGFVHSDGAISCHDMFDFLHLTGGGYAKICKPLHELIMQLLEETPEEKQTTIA
EBNA-1 inh conf – EBNA-1 DNA-binding inhibitors, retest, confirmation, biochemical, fluorescence polarization, triplicate | actives 35% (n = 830) | shares compounds with EBNA-1 inhibitor | Recombinant EBNA-1 DBD, Cy5-DNA fluorescence polarization | inhibition, % at 14.8 µM;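 active = mean inhibition across replicates above a set limit taken from the earlier primary screen, cut at about 28% in these data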;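 note: plate controls were EBNA-1 protein with DMSO for no effect and wells lacking EBNA-1 for full effect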
ZTA counter trip – EBV Zta DNA binding inhibitors, counter-screen for EBNA-1 inhibitor project, biochemical, fluorescence polarization, triplicate | shares compounds with EBNA-1 inhibitor | Zta-ZRE DNA binding, Cy5 fluorescence polarization | inhibition, % at 11.1 µM | 830 tested, under 10 active | AID 2328, 2010;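 active = mean inhibition over triplicates above a set limit taken from the primary EBNA-1 screen, cut at about 37% in these data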;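 note: purified full length Zta protein with Cy5 labeled ZRE DNA probe; 0% = Zta with DMSO and 100% = wells lacking Zta protein; inhibitors lower polarization by freeing the labeled DNA probe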
Zta DNA confirm – EBV Zta binding to ZRE DNA, inhibitors, confirmation, biochemical, fluorescence polarization, triplicate; shares compounds with ZTA counter; inhibition, % at 11.1 µM; actives 30% (n = 320); AID 2361, 2010;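 active = mean inhibition across triplicate runs above the hit threshold derived for the original primary screen, cut at about 33% in these data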;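 note: 0% = Zta with DMSO and 100% = wells lacking Zta protein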
EBNA1 counter – EBNA-1 DNA-binding inhibition, counter-screen for ZTA inhibitor project, biochemical, fluorescence polarization; 320 tested, under 10 active; AID 2362, 2010; inhibition, % at 14.8 µM; shares compounds with ZTA counter; call rule not given here
PAFAH2 FP conf – PAFAH2 enzyme inhibitors, confirmation, biochemical, fluorescence polarization, human; inhibition, % at 3.39 µM; actives 65% (n = 2,300); shares compounds with PAFAH2 inh; recombinant PAFAH2, FP-rhodamine activity probe;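 active = mean inhibition over three repeats above a set limit taken from the earlier primary screen, cut at about 30% in these data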;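 note: inhibitor blocks binding of rhodamine activity probe so polarization falls; 0% = enzyme with DMSO and 100% = wells lacking PAFAH2 protein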
rCAG bind conf – small molecules binding CAG repeat RNA – biochemical, fluorescence, confirmation; shares compounds with rCAG binder; r(CAG) RNA repeat, TO-PRO-1 dye displacement fluorescence; inhibition, % at 3 µM; actives 70% (n = 4,300); AID 652065, 2013;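 active = inhibition above a per-plate cutoff, the mean inhibition of sample wells plus 3 SD, cut at about 35% in these data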;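 note: loss of TO-PRO-1 fluorescence as compound displaces dye from 1x1 AA loop RNA; 0% = DMSO only wells and 100% = 100 µM mitoxantrone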
dCAG dye counter – displacement of TO-PRO-1 from CAG DNA duplex, counter-screen for rCAG RNA repeat binder project, biochemical, fluorescence, TO-PRO-1 dye, d(CAG) DNA oligo; inhibition, % at 3 µM; AID 652068, 2013; actives 94% (n = 4,300); shares compounds with rCAG binder; d(CAG) DNA oligo TO-PRO-1 dye displacement;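 active = inhibition above its plate's cutoff, the mean test-well inhibition plus 3 SD, cut at about 4.8% in these data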;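 note: 0% = DNA dye mix with DMSO and 100% = 100 µM mitoxantrone; hits displace the dye from DNA and so lower well fluorescence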
Starred values were filed as active, the others as inactive; x = not tested or not shown. Sampled rows, rich in hits. Any-hit rate of the full collection: about 2.9%.

SMILES | PAFAH2 inh | PAFAH1B3 inh | rCAG binder | EBNA-1 inhibitor | ZTA counter | PAFAH1B2 FP inh | EBNA-1 inh conf | ZTA counter trip | others
O=C(Nc1ccc2oc(-c3ccccc3)nc2c1)c1ccccc1F | 1 | 6 | 1 | 35* | 12 | 3 | -3 | -2
NC(=O)c1ccccc1NC(=O)c1cccc(C(=O)Nc2ccccc2C(N)=O)n1 | x | x | -2 | 35* | 11 | x | 36* | 4
O=C(NC1=NC2(C=C3CCCCC3n3c(=O)n(-c4ccccc4)c(=O)n32)CN1CC1CC1)c1ccccc1 (stereo unspecified) | x | x | 23 | x | x | x | x | x
Cc1ccc(C)c(NC(=O)C(Sc2nc3ccccc3c(=O)n2CC(C)C)c2ccccc2)c1 (stereo unspecified) | 4 | -4 | 2 | 32* | -7 | 4 | -1 | 2
CC(C)n1nnnc1C1(C)Cn2nccc2C(=O)N1Cc1cccc(C(F)(F)F)c1 (stereo unspecified) | x | x | 2 | x | x | x | x | x
COc1ccc(CN(C)CC#Cc2ccccc2)c(OC)c1 | x | x | -2 | x | x | x | x | x
c1ccc(CNc2c3ccccc3nc3ccccc23)cc1 | 8 | 2 | 8 | 4 | 4 | 4 | x | x
CC(C)(C)N(Cc1ccccc1)C(=O)COC(=O)CNS(=O)(=O)c1ccc2ccccc2c1 | 3 | 14 | 0 | x | -3 | 10 | x | x
COc1cccc(C=NN2CCCCCC2)c1OC | -1 | 7 | 1 | x | x | 5 | x | x
COC(=O)COc1ccc(/C=N/NC(=O)c2ccc(N(Cc3ccccc3)S(C)(=O)=O)cc2)cc1 | -5 | -4 | -1 | 67* | -20 | -1 | 16 | 0
CC1(C(=O)NS(=O)(=O)c2ccc(C#N)cc2)CCN1C(=O)C1(c2ccc(Cl)cc2)CCC1 (stereo unspecified) | x | x | 15 | x | x | x | x | x
Cc1ccc(NC(=O)COC(=O)/C=C/c2cccs2)cc1 | 80* | -4 | -2 | 39* | -1 | -3 | 11 | 8 | PAFAH2 FP conf=73*
CC(=O)N1CCN=C1SCc1ccc(C(F)(F)F)cc1 | 7 | 2 | -4 | 41* | -9 | 3 | -9 | -2
COc1ccc(C2SCC(=O)N2c2nc3ccccc3s2)cc1 (stereo unspecified) | 4 | 4 | 4 | 4 | 4 | -4 | x | x
Cc1ccc2oc(-c3cccc(NC(=O)Cc4cccs4)c3)nc2c1 | -7 | 2 | 1 | 34* | 7 | -1 | 14 | -3
COc1ccc2cc(/C=N/NC(=O)CN(c3ccccc3)S(=O)(=O)c3ccccc3)c(Cl)nc2c1 | x | x | x | 35* | -4 | x | 7 | -10
O=C(Nc1ccc(NC(=O)c2ccccc2O)cc1)Nc1ccc(F)cc1F | 10 | 8 | 6 | 38* | -8 | 4 | 10 | -9
CCCN1CCN(C(=O)c2ccc3nc(CC)c(CC)nc3c2)CC1 | -1 | 2 | -8 | -5 | -7 | 0 | x | x
Cn1cccc1C(=O)NC1CCCCCC1 | 0 | 2 | 1 | x | -9 | 2 | x | x
COc1ccc(CCNC(=O)C2c3ccccc3C(=O)N2CCC(C)C)cc1OC (stereo unspecified) | 3 | 12 | -6 | -18 | 75* | 11 | x | x | Zta DNA confirm=-6;EBNA1 counter=5
O=C(NCCc1c[nH]c2ccccc12)OCc1cn(Cc2cc(F)cc(F)c2)nn1 | x | x | 0 | x | x | x | x | x
O=S(=O)(Nc1nc(-c2ccccc2)cs1)c1cc(Cl)ccc1Cl | 21 | -6 | 80* | 31* | 21 | -3 | 10 | 8 | rCAG bind conf=73*;dCAG dye counter=38*
Cc1ccc2cc(/C=N/NC(=O)c3ccc(F)cc3)c(Cl)nc2c1 | 2 | 5 | -2 | 0 | 4 | 0 | x | x
CC(=O)c1cccc(NC(=O)COC(=O)c2ccccn2)c1 | -4 | -4 | 4 | 8 | -1 | -1 | x | x
O=C(N/N=C/c1ccc(-c2ccc(S(=O)(=O)Nc3ncccn3)cc2)o1)c1cc2ccccc2cc1O | 34* | 35* | 82* | 32* | 28 | 25* | 46* | 41* | rCAG bind conf=75*;dCAG dye counter=39*
SMILES | PAFAH2 inh | PAFAH1B3 inh | rCAG binder | EBNA-1 inhibitor | ZTA counter | PAFAH1B2 FP inh | EBNA-1 inh conf | ZTA counter trip | others
CCOC(=O)N1CCN(C(=O)C[C@H]2C(=O)N(CCCOC)C3=CCCCC[C@]32C(=O)OC)CC1 | x | x | 3 | x | x | x | x | x
Cc1cccnc1NC(=O)c1ccc(S(=O)(=O)N2CCC(C)CC2)cc1 | 7 | 7 | -5 | 31* | 18 | 11 | 4 | 2
Nc1nc2c(ncn2[C@@H]2O[C@H](C(=O)N[C@H](Cc3ccccc3)C(=O)NCc3ccccc3)[C@@H](O)[C@H]2O)c(=O)[nH]1 | x | x | 6 | x | x | x | x | x
Cc1ccc(-c2nc3ccccc3[nH]2)cc1NC(=O)c1sc2cc(Cl)ccc2c1Cl | -53 | -47 | 8 | 92* | 8 | -26 | 83* | 20
Cc1onc(-c2c(Cl)cccc2Cl)c1C(=O)NC(=S)Nc1sc2c(c1C(N)=O)CCC(C)C2 (stereo unspecified) | -1 | 5 | 5 | 34* | 15 | -4 | 28* | 3
CCC/C(=C1/c2ccccc2C(=O)N1c1ccccc1)c1ccc(C=O)o1 | x | x | 15 | x | x | x | x | x
